Reference: ChEMBL document CHEMBL3988442, “University of Dundee, Small-Polar-MMV Screening Library” (2021)

Each compound was assayed against AMP-activated protein kinase, AMPK (Homo sapiens) (UniProt P54646+O43741+P54619+Q9UGJ0+Q9Y478+Q13131+Q9UGI9) (assay: AMP-dependent Kinase enzyme assay. An in vitro enzyme assay that detects ADP turnover that is directly proportional to AMPK activity. This uses naive AMPK that is activated during the assay with MK-8722). Conditions: 30 µM.
Format: functional
Parameters: scale not given: direction of the effect not stated beside the values

Structure (SMILES)	Percent Effect
COCC1CC2(CCN(C(=O)c3cccn3C)CC2)CN1C(C)C (centres undefined)	4.17%
CCN(Cc1cccc(Cl)c1)Cn1nc(C)c2c(C)onc2c1=O	-4.63%
CC(C)c1nc(CC(=O)Nc2nc(CN3CCCCCC3)cs2)cs1	-8.27%
COc1cccc(CN(C)S(=O)(=O)N2CCOCC2)c1	1.96%
Cc1nn(C)c(N(C)C)c1CNCc1cccc(OCCN(C)C)c1	-1.72%
Cc1ccc(CNC(=O)CCSCc2csc(C)n2)cn1	-1.48%
CCO[C@@H]1CC[C@H]2[C@H]1OCCN2C(=O)C1CCOCC1	-7.07%
CCC1CCCCN1C(=O)c1ccc2[nH]nnc2c1 (centres undefined)	-3.81%
FC(F)(F)C1CCCn2c(CNCc3ccsc3)nnc21 (centres undefined)	-9.01%
CCC1(CC)Cc2ccccc2-c2nc(NCCO)[nH]c(=O)c21	29.9%
Cc1nc(C)n(CC2CCCCN2CCC(=O)Nc2cc(C)on2)n1 (centres undefined)	3.99%
Cc1nc(C)n(CC2CN(CC(=O)Nc3nccs3)CCO2)n1 (centres undefined)	-0.871%
CC(NC(=O)NCCOc1ccc(F)c(F)c1)c1nncn1C (centres undefined)	2.42%
COCCNc1nc(C2CCCC2)nc2c1CCNCC2	-0.634%
Cc1ccc(CNS(=O)(=O)CC2=NC(=O)n3cccc3C2=O)cc1	7.77%
CCS(=O)(=O)N(C)C(=O)c1cc(C)n(-c2cccc(OC)c2)c1C	-7.29%
Cn1ncc2c(=O)[nH]c(CN(Cc3ccco3)C3CCCC3)nc21	-6.78%
O=C(CS(=O)(=O)CC1CCCCC1)NC1CCCCNC1=O (centres undefined)	-1.46%
CC(N(C)Cc1nc2c(cnn2C)c(=O)[nH]1)C(C)(C)C (centres undefined)	-4.12%
CC(C)c1nc(C2CCCN2C(=O)c2nccnc2N)no1 (centres undefined)	-11%

Structure (SMILES)	Percent Effect
O=C1CC(N(C(=O)c2ccc3c(c2)CCC3)C2CC2)C(=O)N1 (centres undefined)	-5.04%
CCn1cnnc1CNC(=O)N1CCC(Cc2cccnc2)CC1	-0.131%
CC(NC(=O)NCc1cccc(N2CCCC2=O)c1)c1ccccc1 (centres undefined)	4.82%
O=C1N(c2ccc(F)cc2)Cc2nc(=O)n(Cc3cccc(Cl)c3)n21	8.75%
Cc1noc2nc(C3CCN(Cc4cccnc4)CC3)cc(C(F)F)c12	4.19%
CCOc1cccc(C(=O)NCCC(=O)Nc2ccncc2)c1	3.2%
O=S(=O)(Cc1ccccc1F)NCCN1CCOCC1	-0.989%
O=C(NCCc1ccccc1)C1CCC(Cn2cnnn2)CC1 (centres undefined)	1.1%
CC(C)c1nnc2n1CCN(Cc1csc(CC(=O)N(C)C)n1)C2	10.8%
Cc1cc(C)n(CC2CCCN2C(=O)CCc2cscn2)n1 (centres undefined)	7.92%
CC(=O)N1CCC(C(=O)N(C)[C@@H]2CCC[C@@H](N3CCCC3)[C@@H]2O)CC1	-7.25%
N#Cc1ccc(OCCCN2CCc3cncnc3C2)cc1	-14.8%
Cc1cnn(CCNCC(=O)NCCOc2ccccc2)c1	4.84%
CC(CCN1CCn2nc(CNC(=O)N(C)C)cc2C1)c1ccccc1 (centres undefined)	-1.77%
COc1ccc(CN(C)Cc2nc3c(cnn3C)c(=O)[nH]2)cc1OC	4.17%
CCOC(=O)C1CCCN(c2ccc(-c3nc(C)no3)cn2)C1 (centres undefined)	-4.16%
CC1Cc2ccccc2N1Cc1occc1C(=O)OCC(N)=O (centres undefined)	7.16%
CC(C)Oc1ccccc1CNC(=O)N1CCC(n2cncn2)CC1	-5.06%
COCC(O)CN(C)C(=O)NC1CCN(Cc2ccccn2)CC1 (centres undefined)	-7.26%
